Measured values: publication PMC6602471
The full ranking holds about 1,300 sequences; the median of “log fluorescence intensity” is about 8.3, and the highest 2% start at about 12. Shown is part of a subset that was picked to be rich in the highest values.

Each sequence was assayed against T1, ETS1 (Homo sapiens, UniProt P14921 1-441) (assay: custom PBM; custom protein-binding microarray; buffer, salt, pH and temperature not stated; high values mean tight binding). Conditions: dsDNA, one strand shown.
T1 sequence: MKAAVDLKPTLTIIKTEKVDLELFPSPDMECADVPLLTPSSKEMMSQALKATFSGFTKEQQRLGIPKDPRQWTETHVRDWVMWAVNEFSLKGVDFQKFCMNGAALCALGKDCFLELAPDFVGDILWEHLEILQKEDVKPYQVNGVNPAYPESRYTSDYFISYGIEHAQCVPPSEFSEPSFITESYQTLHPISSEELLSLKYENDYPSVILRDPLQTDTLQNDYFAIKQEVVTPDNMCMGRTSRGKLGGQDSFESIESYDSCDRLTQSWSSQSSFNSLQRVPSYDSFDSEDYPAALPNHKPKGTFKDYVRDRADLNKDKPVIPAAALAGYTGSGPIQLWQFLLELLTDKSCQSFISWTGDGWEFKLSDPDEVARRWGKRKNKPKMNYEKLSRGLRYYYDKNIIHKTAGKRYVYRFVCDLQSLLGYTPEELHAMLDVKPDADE
With “GCTGCTGCGGTGCGTACCCCACCGGATGTGACCCCGGTCTTGATTCGCTTGACGCTGCTG” the binding signal was 9.93 log fluorescence intensity. “GCTGCTGCGGTGCATACCCCACCGGATGTGACCGCGGTCTTGATTCGCTTGACGCTGCTG” was tested, and the binding signal was 10.5 log fluorescence intensity. “GGGAAGTGTCGTAAACGTCGGATATCCGGTTCTTCTGTCTTGATTCGCTTGACGCTGCTG” was tested, and the binding signal was 11.9 log fluorescence intensity. In the case of “GGAAAAAGGCCCAGGGTAACACCGGAAGTGGGCTTAGTCTTGATTCGCTTGACGCTGCTG”, the binding signal is reported as 12 log fluorescence intensity. In the case of “CGGAAGTGTCGTAAACGTCGGATATCAGGTTCTTCTGTCTTGATTCGCTTGACGCTGCTG”, the binding signal is reported as 8.51 log fluorescence intensity. With “GGAAAAAGGCCCAGGGTAACACCGGAAGTGGGCTTGGTCTTGATTCGCTTGACGCTGCTG” the binding signal was 11.8 log fluorescence intensity. “TAAAGGGAAGACCGTTGTGGTAGTTCCGGGTATTAAGTCTTGATTCGCTTGACGCTGCTG” was tested, and the binding signal was 8.5 log fluorescence intensity. For “GATTAATTTCTGCCCTTATTCGTACGTGCCATAACAGTCTTGATTCGCTTGACGCTGCTG”, the binding signal was 8.36 log fluorescence intensity. “CGGAAGCGTCGTAAACGTCGGATATCCGGTTCTTCTGTCTTGATTCGCTTGACGCTGCTG” was tested, and the binding signal was 11.8 log fluorescence intensity. For “TAAAGGGAAGAAGGTTGTGGTAGTTCCGGGTATTAAGTCTTGATTCGCTTGACGCTGCTG”, the binding signal was 8.45 log fluorescence intensity. “GCTGCTGCGCTGCATACCCCACCGGATGTGACCCCGGTCTTGATTCGCTTGACGCTGCTG” was tested, and the binding signal was 10.1 log fluorescence intensity. “CTGGGACTTGAACCAACTCTGCCACGTGGGTCGTTTGTCTTGATTCGCTTGACGCTGCTG” was tested, and the binding signal was 8.34 log fluorescence intensity. With “CGGAAGTGTCGTAAACGTCGGATCTCCGGTTCTTCTGTCTTGATTCGCTTGACGCTGCTG” the binding signal was 8.47 log fluorescence intensity. In the case of “TGTCGGGTAAGGGAATGTAGATCACGTGACTGAAAAGTCTTGATTCGCTTGACGCTGCTG”, the binding signal is reported as 8.33 log fluorescence intensity. In the case of “CGGAAGTGTCGGAAACGTCGGATATCCGGTTCTTCTGTCTTGATTCGCTTGACGCTGCTG”, the binding signal is reported as 12.8 log fluorescence intensity. “GAAAAAAGGCCCAGGGTAACACCGGAAGTGGGCTTAGTCTTGATTCGCTTGACGCTGCTG” was tested, and the binding signal was 12.1 log fluorescence intensity. With “TAAAGGAAAGACGGTTGTGGTAGTTCCGGGTATTAAGTCTTGATTCGCTTGACGCTGCTG” the binding signal was 8.77 log fluorescence intensity. In the case of “GGAAAAAGGCCCAGGGTAACACCGGAAGTGGGCCTAGTCTTGATTCGCTTGACGCTGCTG”, the binding signal is reported as 12.1 log fluorescence intensity. “TCCGCCTACCAGCTCCACCCACTTCAGGCCTTGTAGGTCTTGATTCGCTTGACGCTGCTG” was tested, and the binding signal was 8.47 log fluorescence intensity. In the case of “CACAATTTTTACAGTAGTGTAGCACGCGTAACTCCTGTCTTGATTCGCTTGACGCTGCTG”, the binding signal is reported as 8.33 log fluorescence intensity. For “GATTAATTTCTGCCCTTTTTCGCACGTGCCATAACAGTCTTGATTCGCTTGACGCTGCTG”, the binding signal was 8.42 log fluorescence intensity. In the case of “GCTGCTGCGGTGCATACCCCACCGGAAGTGACCCCGGTCTTGATTCGCTTGACGCTGCTG”, the binding signal is reported as 11 log fluorescence intensity. With “GGAAAAAGGCCCAGGGTAACACCGGATGTGGGCTTAGTCTTGATTCGCTTGACGCTGCTG” the binding signal was 11 log fluorescence intensity. In the case of “GGAAAAAGGCCAAGGGTAACACCGGAAGTGGGCTTAGTCTTGATTCGCTTGACGCTGCTG”, the binding signal is reported as 12 log fluorescence intensity. For “CGGAAGTGTCGCAAACGTCGGATATCCGGTTCTTCTGTCTTGATTCGCTTGACGCTGCTG”, the binding signal was 12 log fluorescence intensity. “CGGAAGTGTCGTAAACGTCGGATACCCGGTTCTTCTGTCTTGATTCGCTTGACGCTGCTG” was tested, and the binding signal was 8.31 log fluorescence intensity. For “TAAAGGGAAGACGGTTGTGGTAGTTCCGGGTATTAGGTCTTGATTCGCTTGACGCTGCTG”, the binding signal was 8.47 log fluorescence intensity. In the case of “GGAAAAAGGGCCAGGGTAACACCGGAAGTGGGCTTAGTCTTGATTCGCTTGACGCTGCTG”, the binding signal is reported as 12 log fluorescence intensity. In the case of “TAAAGGGAAGAGGGTTGTGGTAGTTCCGGGTATTAAGTCTTGATTCGCTTGACGCTGCTG”, the binding signal is reported as 8.6 log fluorescence intensity. “GGAAAAAGGCCCAGGGTCACACCGGAAGTGGGCTTAGTCTTGATTCGCTTGACGCTGCTG” was tested, and the binding signal was 11.9 log fluorescence intensity. In the case of “CACAATTTTTATAGTAATGTAGCACGCGTAACTCCTGTCTTGATTCGCTTGACGCTGCTG”, the binding signal is reported as 8.41 log fluorescence intensity. In the case of “TGTCGGGTAAGGGAATGTAGATGACGTGAATGAAAAGTCTTGATTCGCTTGACGCTGCTG”, the binding signal is reported as 8.36 log fluorescence intensity. In the case of “GGAAAAAGGCTCAGGGTAACACCGGAAGTGGGCTTAGTCTTGATTCGCTTGACGCTGCTG”, the binding signal is reported as 11.8 log fluorescence intensity. For “GGGAAAAGGCCCAGGGTAACACCGGAAGTGGGCTTAGTCTTGATTCGCTTGACGCTGCTG”, the binding signal was 11.9 log fluorescence intensity. In the case of “TAAAGGGAAGACGGTTGTGGTAGTTCCGGGTATCAAGTCTTGATTCGCTTGACGCTGCTG”, the binding signal is reported as 8.76 log fluorescence intensity. “GATTAATTTCTGCCCTTATTCGCACGTGCCGTAACAGTCTTGATTCGCTTGACGCTGCTG” was tested, and the binding signal was 8.34 log fluorescence intensity. In the case of “GGAAAAAGGCCCAGGGTAACACCTGAAGTGGGCTTAGTCTTGATTCGCTTGACGCTGCTG”, the binding signal is reported as 8.36 log fluorescence intensity. “GCTGCTGCGGTGCATACCCCACCGGATGTGACCCAGGTCTTGATTCGCTTGACGCTGCTG” was tested, and the binding signal was 10.3 log fluorescence intensity. With “GGAAAAAGGCCCCGGGTAACACCGGAAGTGGGCTTAGTCTTGATTCGCTTGACGCTGCTG” the binding signal was 12.6 log fluorescence intensity. For “GGAAAAAGGCCCAGGGTAACACCGGAAATGGGCTTAGTCTTGATTCGCTTGACGCTGCTG”, the binding signal was 11.5 log fluorescence intensity. With “GGAAAAAGGCCTAGGGTAACACCGGAAGTGGGCTTAGTCTTGATTCGCTTGACGCTGCTG” the binding signal was 12.1 log fluorescence intensity. With “GGAAAAAGGCCCTGGGTAACACCGGAAGTGGGCTTAGTCTTGATTCGCTTGACGCTGCTG” the binding signal was 12 log fluorescence intensity. For “TAAAGGGAAGACGGTTGTGGTAGTTCCGGGTAGTAAGTCTTGATTCGCTTGACGCTGCTG”, the binding signal was 8.59 log fluorescence intensity. “TACTGACTTATATATGCGAGTGCACATGAATAGACCGTCTTGATTCGCTTGACGCTGCTG” was tested, and the binding signal was 8.33 log fluorescence intensity. In the case of “GCGGCTGCGGTGCATACCCCACCGGATGTGACCCCGGTCTTGATTCGCTTGACGCTGCTG”, the binding signal is reported as 10 log fluorescence intensity. “TAAAGCGAAGACGGTTGTGGTAGTTCCGGGTATTAAGTCTTGATTCGCTTGACGCTGCTG” was tested, and the binding signal was 8.48 log fluorescence intensity.
